Results published in PubChem BioAssay (NCI).
About 79,000 compounds went through this panel and 15% of them were active in at least one assay; those are over-represented in the sample as a whole. A number with no mark means an inactive call. Activity calls are given as the source filed them. Rule as the data show it: active = growth inhibition above about 70%; inactive = the rest.

Tests used:
[1] = NCI Yeast Anticancer Drug Screen. Data for the rad52 strain (AID 147);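 also: 0% = growth of vehicle-treated control cultures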; conditions: S. cerevisiae rad52 mutant growth inhibition, active compounds read high
Summary of the method: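 Read-out: growth inhibition versus vehicle-treated controls. Cells were a DNA repair-deficient yeast strain treated with compounds.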

[2] = NCI Yeast Anticancer Drug Screen. Data for the wt1 strain (AID 149);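 also: 0% = growth of vehicle-treated wt1 cultures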; conditions: S. cerevisiae wt1 strain (SPY 50644) growth inhibition, active compounds read high
Summary of the method: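 Compounds are added to wt1 yeast cultures. Growth is then measured. Inhibition is expressed relative to vehicle-treated controls.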

[3] = NCI Yeast Anticancer Drug Screen. Data for the rad50EPP+ strain (AID 151);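 also: 0% = growth of vehicle-treated control cultures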; conditions: S. cerevisiae rad50 mutant strain, active compounds read high
Summary of the method: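 Growth inhibition read against vehicle controls in rad50EPP+ yeast, a strain altered in DNA damage repair, after compound exposure.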

[4] = NCI Yeast Anticancer Drug Screen. Data for the mgt1 strain (AID 153); conditions: S. cerevisiae mgt1 mutant growth inhibition, active compounds read high
Summary of the method: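 mgt1 yeast grown with test compound; read-out is growth inhibition versus vehicle-treated cultures.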

[5] = NCI Yeast Anticancer Drug Screen. Data for the rad50 strain (AID 155);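 also: 0% = growth of vehicle-only cultures of the same strain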; conditions: S. cerevisiae rad50 strain growth inhibition, active compounds read high
Summary of the method: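 Inhibition values express reduced yeast growth in compound-treated cultures relative to vehicle-treated controls.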

[6] = NCI Yeast Anticancer Drug Screen. Data for the mec2-1 strain (AID 157); conditions: S. cerevisiae mec2-1 strain, active compounds read high
Summary of the method: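 Yeast mec2-1 mutant treated with compound. Readout: growth inhibition vs vehicle controls.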

[7] = NCI Yeast Anticancer Drug Screen. Data for the rad14 strain (AID 159);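 also: 0% = growth of vehicle-treated control cultures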; conditions: S. cerevisiae rad14 strain growth inhibition, active compounds read high
Summary of the method: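 A mutant yeast strain defective in DNA damage repair is treated with compound; inhibition of its growth is scored against untreated, vehicle-exposed cultures.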

[8] = NCI Yeast Anticancer Drug Screen. Data for the sgs1 mgt1 strain (AID 161);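 also: 0% = growth of cultures given vehicle only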; conditions: S. cerevisiae sgs1 mgt1 strain, active compounds read high
Summary of the method: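 Mutant yeast exposed to compound; growth scored against vehicle-only wells.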

[9] = NCI Yeast Anticancer Drug Screen. Data for the CLN2oe strain (AID 163);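 also: 0% = growth of vehicle-only control cultures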; conditions: S. cerevisiae CLN2oe strain, active compounds read high
Summary of the method: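 Read-out: yeast growth inhibition, expressed relative to vehicle-only controls. The strain bears an engineered cell-cycle alteration.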

[10] = NCI Yeast Anticancer Drug Screen. Data for the cln2 rad14 strain (AID 165);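 also: 0% = growth equal to vehicle treated cultures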; conditions: S. cerevisiae cln2 rad14 strain, active compounds read high
Summary of the method: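 cln2 rad14 yeast strain; compound exposure; growth inhibition read vs vehicle controls.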

[11] = NCI Yeast Anticancer Drug Screen. Data for the bub3 strain (AID 167); conditions: S. cerevisiae bub3 mutant strain, active compounds read high
Summary of the method: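 Steps: expose the mutant yeast strain to compound; grow alongside vehicle-treated cultures; measure growth; express inhibition against the vehicle cultures.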

[12] = NCI Yeast Anticancer Drug Screen. Data for the wt2 strain (AID 169);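 also: 0% = growth of vehicle-treated yeast cultures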; conditions: S. cerevisiae wt2 strain growth inhibition, active compounds read high
Summary of the method: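 Read-out: growth inhibition versus vehicle-treated control cultures after compound exposure of the yeast strain.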

[13] = NCI Yeast Anticancer Drug Screen. Data for the mlh1 strain (AID 171);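 also: 0% = growth of vehicle-treated control cultures of the same strain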; conditions: S. cerevisiae mlh1 strain growth inhibition, active compounds read high
Summary of the method: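 Read-out: growth inhibition versus vehicle controls. Strain: engineered yeast with a defined DNA repair or cell cycle defect, compound-treated.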

[14] = NCI Yeast Anticancer Drug Screen. Data for the mlh1 rad18 strain (AID 175); conditions: S. cerevisiae mlh1 rad18 strain growth inhibition, active compounds read high
Summary of the method: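 Yeast w/ defined DNA-repair lesions; compound exposure; growth vs vehicle controls → % inhibition.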

[15] = NCI Yeast Anticancer Drug Screen. Data for the rad18 strain (AID 177); conditions: S. cerevisiae rad18 mutant growth inhibition, active compounds read high
Summary of the method: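 Readout: growth inhibition vs vehicle controls. Cells: genetically altered yeast strain, DNA repair defect.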

[16] = at 5.0 µM (retest, dose inferred, filed as 0.5)
[17] = at 50.0 µM (retest, dose inferred, filed as 5.0)

O=C1C2CC[C@@H]3C(=O)C(Cl)(Cl)[C@@H]3CCC2C1(Cl)Cl (stereo partly specified)
growth inhibition ([1]; at 1.2 µM): 12% | growth inhibition ([1]; at 3.7 µM): 25% | growth inhibition ([1]; at 11.0 µM): 46% | growth inhibition ([1]; at 33.0 µM): 69% | growth inhibition ([1]; at 100.0 µM): 76% (active) | growth inhibition ([2]; at 1.2 µM): 0% | growth inhibition ([2]; at 3.7 µM): 1% | growth inhibition ([2]; at 11.0 µM): 2% | growth inhibition ([2]; at 33.0 µM): 9% | growth inhibition ([2]; at 100.0 µM): 12% | growth inhibition ([3]; at 1.2 µM): 8% | growth inhibition ([3]; at 3.7 µM): 15% | growth inhibition ([3]; at 11.0 µM): 37% | growth inhibition ([3]; at 33.0 µM): 56% | growth inhibition ([3]; at 100.0 µM): 50% | growth inhibition ([4]; at 1.2 µM): -2% | growth inhibition ([4]; at 3.7 µM): -1% | growth inhibition ([4]; at 11.0 µM): 8% | growth inhibition ([4]; at 33.0 µM): -2% | growth inhibition ([4]; at 100.0 µM): 4% | growth inhibition ([5]; at 1.2 µM): 5% | growth inhibition ([5]; at 3.7 µM): 12% | growth inhibition [5, 16]: 19% | growth inhibition ([5]; at 11.0 µM): -2% | growth inhibition ([5]; at 33.0 µM): 33% | growth inhibition [5, 17]: 70% (active) | growth inhibition ([5]; at 50.0 µM): 83.3% (active) | growth inhibition ([5]; at 100.0 µM): 37% | growth inhibition ([6]; at 1.2 µM): 2% | growth inhibition ([6]; at 3.7 µM): 6% | growth inhibition [6, 16]: -2% | growth inhibition ([6]; at 11.0 µM): 11% | growth inhibition ([6]; at 33.0 µM): 21% | growth inhibition [6, 17]: 49% | growth inhibition ([6]; at 50.0 µM): 81.9% (active) | growth inhibition ([6]; at 100.0 µM): 24% | growth inhibition ([7]; at 1.2 µM): 0% | growth inhibition ([7]; at 3.7 µM): 3% | growth inhibition ([7]; at 11.0 µM): 6% | growth inhibition ([7]; at 33.0 µM): 13% | growth inhibition ([7]; at 100.0 µM): 22% | growth inhibition [8, 16]: 18% | growth inhibition [8, 17]: 67% | growth inhibition ([8]; at 50.0 µM): 84.6% (active) | growth inhibition ([9]; at 1.2 µM): 3% | growth inhibition ([9]; at 3.7 µM): 0% | growth inhibition ([9]; at 11.0 µM): 5% | growth inhibition ([9]; at 33.0 µM): 10% | growth inhibition ([9]; at 100.0 µM): 20% | growth inhibition [10, 16]: 2% | growth inhibition [10, 17]: 22% | growth inhibition ([10]; at 50.0 µM): 78.8% (active) | growth inhibition ([11]; at 1.2 µM): 1% | growth inhibition ([11]; at 3.7 µM): 2% | growth inhibition [11, 16]: -30% | growth inhibition ([11]; at 11.0 µM): 12% | growth inhibition ([11]; at 33.0 µM): 10% | growth inhibition [11, 17]: 10% | growth inhibition ([11]; at 50.0 µM): 70.8% (active) | growth inhibition ([11]; at 100.0 µM): 11% | growth inhibition ([12]; at 1.2 µM): 1% | growth inhibition ([12]; at 3.7 µM): 3% | growth inhibition ([12]; at 11.0 µM): 7% | growth inhibition ([12]; at 33.0 µM): 10% | growth inhibition ([12]; at 100.0 µM): 14% | growth inhibition ([13]; at 1.2 µM): 1% | growth inhibition ([13]; at 3.7 µM): 1% | growth inhibition ([13]; at 11.0 µM): 4% | growth inhibition ([13]; at 33.0 µM): 10% | growth inhibition ([13]; at 100.0 µM): 9% | growth inhibition [14, 16]: 31% | growth inhibition [14, 17]: 88% (active) | growth inhibition ([14]; at 50.0 µM): 79.2% (active) | growth inhibition ([15]; at 1.2 µM): 59% | growth inhibition ([15]; at 3.7 µM): 85% (active) | growth inhibition ([15]; at 11.0 µM): 94% (active) | growth inhibition ([15]; at 33.0 µM): 95% (active) | growth inhibition ([15]; at 100.0 µM): 96% (active)

O=[N+]([O-])c1ccc2c(c1)C(N1CCN(CCO)CC1)Cc1ccc(F)cc1S2 (stereo unspecified)
growth inhibition ([1]; at 1.2 µM): -2% | growth inhibition ([1]; at 3.7 µM): -2% | growth inhibition ([1]; at 11.0 µM): -3% | growth inhibition ([1]; at 33.0 µM): -2% | growth inhibition ([1]; at 100.0 µM): 18% | growth inhibition ([2]; at 1.2 µM): -2% | growth inhibition ([2]; at 3.7 µM): -3% | growth inhibition ([2]; at 11.0 µM): -3% | growth inhibition ([2]; at 33.0 µM): -3% | growth inhibition ([2]; at 100.0 µM): 15% | growth inhibition ([3]; at 1.2 µM): -2% | growth inhibition ([3]; at 3.7 µM): -1% | growth inhibition ([3]; at 11.0 µM): -1% | growth inhibition ([3]; at 33.0 µM): -1% | growth inhibition ([3]; at 100.0 µM): 1% | growth inhibition ([4]; at 1.2 µM): -1% | growth inhibition ([4]; at 3.7 µM): -3% | growth inhibition ([4]; at 11.0 µM): -5% | growth inhibition ([4]; at 33.0 µM): -4% | growth inhibition ([4]; at 100.0 µM): 34% | growth inhibition ([5]; at 1.2 µM): 1% | growth inhibition ([5]; at 3.7 µM): 1% | growth inhibition [5, 16]: 3% | growth inhibition ([5]; at 11.0 µM): 1% | growth inhibition ([5]; at 33.0 µM): 2% | growth inhibition [5, 17]: 71% (active) | growth inhibition ([5]; at 50.0 µM): 44.2% | growth inhibition ([5]; at 100.0 µM): 62% | growth inhibition ([6]; at 1.2 µM): -8% | growth inhibition ([6]; at 3.7 µM): -2% | growth inhibition [6, 16]: 0% | growth inhibition ([6]; at 11.0 µM): -4% | growth inhibition ([6]; at 33.0 µM): -4% | growth inhibition [6, 17]: 48% | growth inhibition ([6]; at 50.0 µM): -3.7% | growth inhibition ([6]; at 100.0 µM): 8% | growth inhibition ([7]; at 1.2 µM): -2% | growth inhibition ([7]; at 3.7 µM): -1% | growth inhibition ([7]; at 11.0 µM): 1% | growth inhibition ([7]; at 33.0 µM): 15% | growth inhibition ([7]; at 100.0 µM): 93% (active) | growth inhibition [8, 16]: 13% | growth inhibition [8, 17]: 90% (active) | growth inhibition ([8]; at 50.0 µM): 72.8% (active) | growth inhibition ([9]; at 1.2 µM): -6% | growth inhibition ([9]; at 3.7 µM): -5% | growth inhibition ([9]; at 11.0 µM): 0% | growth inhibition ([9]; at 33.0 µM): 1% | growth inhibition ([9]; at 100.0 µM): 20% | growth inhibition [10, 16]: 2% | growth inhibition [10, 17]: 43% | growth inhibition ([10]; at 50.0 µM): 78.6% (active) | growth inhibition ([11]; at 1.2 µM): -1% | growth inhibition ([11]; at 3.7 µM): -4% | growth inhibition [11, 16]: -2% | growth inhibition ([11]; at 11.0 µM): 0% | growth inhibition ([11]; at 33.0 µM): -5% | growth inhibition [11, 17]: 79% (active) | growth inhibition ([11]; at 50.0 µM): -1.1% | growth inhibition ([11]; at 100.0 µM): 24% | growth inhibition ([12]; at 1.2 µM): -2% | growth inhibition ([12]; at 3.7 µM): -3% | growth inhibition ([12]; at 11.0 µM): -3% | growth inhibition ([12]; at 33.0 µM): -3% | growth inhibition ([12]; at 100.0 µM): 36% | growth inhibition ([13]; at 1.2 µM): -3% | growth inhibition ([13]; at 3.7 µM): -3% | growth inhibition ([13]; at 11.0 µM): -2% | growth inhibition ([13]; at 33.0 µM): -3% | growth inhibition ([13]; at 100.0 µM): 35% | growth inhibition [14, 16]: 0% | growth inhibition [14, 17]: -13% | growth inhibition ([14]; at 50.0 µM): 44.4% | growth inhibition ([15]; at 1.2 µM): -3% | growth inhibition ([15]; at 3.7 µM): -5% | growth inhibition ([15]; at 11.0 µM): -3% | growth inhibition ([15]; at 33.0 µM): 0% | growth inhibition ([15]; at 100.0 µM): 64%
